Records with an inconclusive call do not appear. The source made the active and inactive calls. Unless noted, the call rests on the fitted dose curve; in most records, active means well fitted curve in the direction sought with a large enough effect in the repeat runs; inconclusive means weak or mixed curves; inactive means no such curve, though single readings can be large; an effect the other way counts as inactive or inconclusive.
What was measured:
[1] = qHTS assay to identify small molecule antagonists of the retinoid-related orphan receptor gamma (ROR-gamma) signaling pathway - cell viability counter screen (AID 1159520); further: on the % scale 0 is the no-effect control and ±100 the full control effect; nearly all actives have a fitted effect of over 50% in size
Outline: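 Tet-on ROR gamma CHO cells were given compounds for 2 hr, then doxycycline hyclate at 1 uM final, and incubated 16 hr at 37 C. Viability was measured as ATP content by CellTiter-Glo luminescence.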

[2] = target: Nuclear receptor ROR-gamma (Homo sapiens) (UniProt P51449); assay: qHTS assay to identify small molecule antagonists of the retinoid-related orphan receptor gamma (ROR-gamma) signaling pathway (AID 1159521; further: nearly all actives have a fitted effect of over 50% in size; further: potency means the concentration at half of the fitted maximal effect;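 on activity change, negative = inhibition: CHO cells with doxycycline inducible ROR-gamma driving an RORE luciferase reporter; top concentration of the series differs between compounds; on the % scale 0 is the no-effect control and ±100 the full control effect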)
Outline: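 Tet-on ROR-gamma CHO cells with ROR response element-luciferase reporter; compounds added 2 hr before 1 uM doxycycline induction, then 16 hr at 37 C. Antagonism scored as decreased ONE-Glo luminescence.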

[3] = qHTS assay to identify small molecule agonists of the AP-1 signaling pathway - cell viability counter screen (AID 1159525; calls by dose curve; further: nearly all actives have a fitted effect of over 55% in size)
Outline: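 Same-well cytotoxicity counter screen of the Tox21 10K library in ME-180 cells. The readout is ATP-dependent luminescence after 5 h compound treatment. Data are normalised to DMSO and tetra n-octyl ammonium bromide controls.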

[4] = qHTS assay to identify small molecule agonists of the AP-1 signaling pathway (AID 1159526; calls by dose curve; further: on the % scale 0 is the no-effect control and ±100 the full control effect)
[5] = target: Retinoic acid receptor RXR-alpha (Homo sapiens) (UniProt P19793); assay: qHTS assay to identify small molecule agonists of the RXR signaling pathway (AID 1159527; calls by dose curve; further: nearly all actives have a fitted effect of over 35% in size; further: potency means the concentration at half of the fitted maximal effect; on activation: on the % scale 0 is the no-effect control and ±100 the full control effect)
Outline: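 GeneBLAzer RXR-alpha-UAS-bla HEK 293T cells in 2% charcoal-stripped FBS medium were exposed to compounds for 16 hr at 37 C in agonist mode. Beta-lactamase reporter read as 460/530 nm FRET ratio after 2 hr substrate loading.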

[6] = qHTS assay to identify small molecule agonists of the RXR signaling pathway - cell viability counter screen (AID 1159529); further: series mostly up to about 77 µM; on the % scale 0 is the no-effect control and ±100 the full control effect; nearly all actives have a fitted effect of over 50% in size
Outline: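 RXR-alpha-UAS-bla HEK 293T cells in medium with 2% charcoal-stripped FBS were pre-incubated 5 hr, then compound-treated 16 hr at 37 C. Viability was read by CellTiter-Glo luminescence in the same wells as the beta-lactamase assay, with tetraoctyl ammonium bromide as positive control.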

[7] = qHTS assay to identify small molecule antagonists of the retinoid acid receptor (RAR) signaling pathway - cell viability counter screen (AID 1159551); further: on the % scale 0 is the no-effect control and ±100 the full control effect; nearly all actives have a fitted effect of over 35% in size
Outline: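 Viability of C3RL4 cells is quantified from ATP by luminescence after 6 h treatment at 37 C with compounds and 1 uM retinol.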

[8] = qHTS assay to identify small molecule antagonists of the retinoic acid receptor (RAR) signaling pathway (AID 1159552; further: on the % scale 0 is the no-effect control and ±100 the full control effect; nearly all actives have a fitted effect of over 50% in size)
Outline: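 Retinol signaling pathway inhibitors screened in C3RL4 RARE-luciferase reporter cells seeded overnight at 37 C, then compounds added with 1 uM (final) retinol as pathway substrate. After 6 hr at 37 C, luciferase luminescence read after 30 min at room temperature.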

[9] = qHTS assay to identify small molecule agonists of the vitamin D receptor (VDR) signaling pathway - cell viability counter screen (AID 743224)
Outline: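 In parallel with the bla FRET readout, cytotoxicity toward VDR-bla cells after 16 h compound exposure was assessed by CellTiter-Glo, with luminescence recorded after a 30 min room-temperature incubation.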

[10] = qHTS assay to identify small molecule antagonists of the vitamin D receptor (VDR) signaling pathway - cell viability counter screen (AID 743225)
Outline: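 VDR-UAS-bla HEK 293T cells were plated and incubated 4 h at 37C, then dosed with compound plus 3 nM (final) 1-alpha,25-dihydroxyvitamin D3 for 16 h. After the 2 h beta-lactamase read, viability in the same wells was read as CellTiter-Glo luminescence after 30 min at room temperature.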

Chain of Retinoic acid receptor RXR-alpha (Homo sapiens) (P19793 whole entry, looked up): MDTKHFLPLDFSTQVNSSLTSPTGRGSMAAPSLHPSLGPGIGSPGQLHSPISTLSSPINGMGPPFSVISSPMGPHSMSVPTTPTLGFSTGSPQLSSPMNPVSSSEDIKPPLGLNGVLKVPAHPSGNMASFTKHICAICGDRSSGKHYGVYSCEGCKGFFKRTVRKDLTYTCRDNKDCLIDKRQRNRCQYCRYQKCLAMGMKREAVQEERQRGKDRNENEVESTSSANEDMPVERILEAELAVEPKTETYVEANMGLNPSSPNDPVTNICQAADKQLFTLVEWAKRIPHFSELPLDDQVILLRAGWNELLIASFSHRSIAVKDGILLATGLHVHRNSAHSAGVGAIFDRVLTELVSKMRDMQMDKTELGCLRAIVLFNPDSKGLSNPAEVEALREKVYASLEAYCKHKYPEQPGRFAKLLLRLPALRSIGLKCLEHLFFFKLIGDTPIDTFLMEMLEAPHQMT

C=Cc1ccncc1
inactive: Potency [1] | Potency [2] | Potency [3] | Potency [4] | Potency [5] | Potency [6] | Potency [7] | Potency [8]

CC(C)(C)c1cc(CCC(=O)OCCSCCOC(=O)CCc2cc(C(C)(C)C)c(O)c(C(C)(C)C)c2)cc(C(C)(C)C)c1O
inactive: Potency [1] | Potency [2] | Potency [3] | Potency [4] | Potency [5] | Potency [6] | Potency [7]

CC(C)=CCC[C@H](C)CC=O
inactive: Potency [1] | Potency [2] | Potency [3] | Potency [4] | Potency [5] | Potency [6] | Potency [7]

C/C(=N\[Si](C)(C)C)O[Si](C)(C)C
inactive: Potency [1] | Potency [2] | Potency [3] | Potency [4] | Potency [5] | Potency [6] | Potency [7]

Cc1ccc2sc3cccc(C)c3c2c1
inactive: Potency [1] | Potency [2] | Potency [3] | Potency [4] | Potency [5] | Potency [7]

CC(C=O)c1ccccc1 (stereo unspecified)
inactive: Potency [1] | Potency [2] | Potency [3] | Potency [4] | Potency [5] | Potency [7] | Potency [8]

CCOC(=O)[C@H](C)O
inactive: Potency [1] | Potency [2] | Potency [3] | Potency [4] | Potency [5] | Potency [7]

CCC(=O)OC/C=C(\C)CCC=C(C)C
inactive: Potency [1] | Potency [2] | Potency [3] | Potency [4] | Potency [5] | Potency [6] | Potency [7]

[Cl][Sc]([Cl])[Cl]
inactive: Potency [1] | Potency [2] | Potency [3] | Potency [4] | Potency [5] | Potency [6] | Potency [7]

CSc1ccc(O)cc1C
inactive: Potency [1]
active: Potency [2] 43.3 µM

Nc1ccc(F)c([N+](=O)[O-])c1
inactive: Potency [1] | Potency [2] | Potency [3] | Potency [4] | Potency [5] | Potency [6] | Potency [7]

C/C=C/C(=O)C1=C(C)C=CCC1(C)C
inactive: Potency [1] | Potency [2] | Potency [3] | Potency [4] | Potency [5] | Potency [6] | Potency [7]

SC1CCCCC1
inactive: Potency [9] | Potency [10] | Potency [1] | Potency [2] | Potency [3] | Potency [4] | Potency [5] | Potency [7]

Cn1ccnc1
inactive: Potency [1] | Potency [2] | Potency [3] | Potency [4] | Potency [5] | Potency [6] | Potency [7]

C/C(=C\c1ccc(C(=O)O)cc1)c1ccc2c(c1)C(C)(C)CCC2(C)C
active: Potency [5] 0.952 µM
inactive: Potency [1] | Potency [2] | Potency [3] | Potency [4] | Potency [7]

O=c1[nH]cccc1O
inactive: Potency [1] | Potency [2] | Potency [3] | Potency [4] | Potency [5] | Potency [6] | Potency [7] | Potency [8]

Nc1cc([N+](=O)[O-])cc(Cl)c1O
inactive: Potency [1] | Potency [2] | Potency [3] | Potency [4] | Potency [5] | Potency [6] | Potency [7] | Potency [8]

C1=CCCC1
inactive: Potency [1] | Potency [2] | Potency [3] | Potency [4] | Potency [5] | Potency [6] | Potency [7] | Potency [8]

CCCCCCCCCCCCS(=O)(=O)Cl
inactive: activity, negative = cytotoxicity [1] -7.74% [at 19 µM] | activity change, negative = inhibition [2] 0.574% [at 19 µM] | viability change, negative = cytotoxic [3] -17.5% [at 15.8 µM] | activation [4] -7.42% [at 15.8 µM] | activation [5] -13.1% [at 15.8 µM] | activity change, negative = cytotoxicity [7] 0.197% [at 19 µM] | activity, negative = inhibition [8] -0.011% [at 19 µM]

CCN(CC)c1ccc(C=O)cc1
inactive: Potency [1] | Potency [2] | Potency [3] | Potency [4] | Potency [6] | Potency [7]

CCN(CCC#N)c1ccc(N=Nc2ccc([N+](=O)[O-])cc2)cc1
inactive: Potency [1] | Potency [2] | Potency [3] | Potency [4] | Potency [5] | Potency [6] | Potency [8]

Nc1cccnc1N
inactive: Potency [1] | Potency [2] | Potency [3] | Potency [4] | Potency [5] | Potency [6] | Potency [7]

Cc1cccc2c1ccc1ccccc12
inactive: Potency [1] | Potency [2] | Potency [3] | Potency [4] | Potency [5] | Potency [6] | Potency [7] | Potency [8]

Nc1cc([N+](=O)[O-])ccc1Cl
inactive: Potency [1] | Potency [2] | Potency [3] | Potency [4] | Potency [5] | Potency [6] | Potency [7]

Cc1cccc(C)c1C
inactive: Potency [1] | Potency [2] | Potency [3] | Potency [4] | Potency [5] | Potency [6] | Potency [7]

CC/C=C(\C)C=O
inactive: Potency [1] | Potency [2] | Potency [3] | Potency [4] | Potency [5] | Potency [6] | Potency [7]

O=C1c2ccccc2C(=O)c2c(Cl)cccc21
inactive: Potency [1] | Potency [2] | Potency [3] | Potency [4] | Potency [5] | Potency [7] | Potency [8]

Reference: PubChem BioAssay (Tox21)
